Some test systems named below: EKVX NSCLC; SN12C renal; UO-31 renal; TK-10 renal; ACHN renal; CAKI-1 renal; A498 renal; CCRF-CEM leukemia; MOLT-4 leukemia.
Common to all, as to experiment: NCI-60 one-dose screen, 48 h (100 = growth as untreated, 0 = no growth, -100 = all killed)
Holding throughout (details): 10 µM unless noted

About 83,000 compounds went through this panel and 20% of them were active in at least one assay; those are over-represented in the sample as a whole.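 Percent growth is the endpoint: 0 to 100 indicates growth inhibition (40 means 60% inhibition), 0 means no net growth, and negative values indicate cell death.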 A number with no mark means an inactive call. Activity calls are given as the source filed them. How the source made its calls: active means growth percent below 10; inactive means the rest.

With `CCSc1nnc2n(Cc3ccccc3)c(=O)c3c(C)c(C(N)=O)sc3n12`, the growth in the experiment with EKVX NSCLC was 99%; in the experiment on SN12C renal, 103%; in the experiment with UO-31 renal it was 67%; in the experiment on TK-10 renal, 111%; in the experiment on ACHN renal it was 93.7%; in the experiment on CAKI-1 renal, 85.8%. Further, the growth in the experiment with A498 renal was 84.2%.

Consider `Cc1c(C(N)=O)sc2c1c(=O)n(Cc1ccccc1)c1nnc(SCC(=O)Nc3ccc(Cl)cc3)n21`, for which the growth was 50.2% in the experiment with EKVX NSCLC; 50.8% in the experiment on SN12C renal; 75.5% with UO-31 renal; -22.9% (active) in the experiment on TK-10 renal; 32.7% with ACHN renal; 77% in the experiment with CAKI-1 renal. For the same compound, the growth in the experiment on A498 renal is 40.1%.

In the case of `CC(C)[C@H]1CC[C@H]2[C@@H](CC[C@H]3[C@](C)(CN)CCC[C@]23C)C1`, the growth was 68.5% with EKVX NSCLC; 85.9% with SN12C renal; 70.1% in the experiment on UO-31 renal; 89.6% in the experiment on TK-10 renal; 84% with ACHN renal; 87.6% with CAKI-1 renal. Also, the growth was 81.3% in the experiment on A498 renal, 48.3% in the experiment with CCRF-CEM leukemia and 37.2% in the experiment with MOLT-4 leukemia.

As for `CC[N+](C)(CC)CCCC(C)Nc1ccnc2cc(Cl)ccc12` (stereo not drawn), the growth in the experiment with EKVX NSCLC was 109%; in the experiment on SN12C renal, 109%; with UO-31 renal, 91.4%; in the experiment with TK-10 renal, 124%; in the experiment with ACHN renal, 114%; in the experiment with CAKI-1 renal it was 102%. Further, the growth is 100% in the experiment with A498 renal and 103% in the experiment with CCRF-CEM leukemia.

Turning to `Cc1c(C(N)=O)sc2c1C(=O)N(Cc1ccccc1)C1=NN=C(c3ccc(Cl)cc3)CN12`, the growth is 62.7% in the experiment with EKVX NSCLC; 61.5% in the experiment on SN12C renal; 26.3% in the experiment on UO-31 renal; 59.4% with TK-10 renal; 21.9% in the experiment with ACHN renal; 18.6% in the experiment with CAKI-1 renal. The growth with A498 renal was 105%.

As to `CCCCCCCC/C=C/CCCCCCCC1=NC(C)(C)CN1CC(C)O` (stereo not drawn), the growth with EKVX NSCLC is 71.2%; in the experiment with SN12C renal it was 54.9%; in the experiment with UO-31 renal it was -73.9% (active); with TK-10 renal, 82.8%; in the experiment on ACHN renal, 28%; with CAKI-1 renal, 62%. Further, the growth was 76.9% with A498 renal and -37.9% (active) in the experiment with CCRF-CEM leukemia.

For `Cc1ccc(NC(=O)CSc2nnc3n(Cc4ccccc4)c(=O)c4c(C)c(C(N)=O)sc4n23)cc1`, the growth in the experiment on EKVX NSCLC is 91.7%; with SN12C renal, 58.5%; in the experiment with UO-31 renal, 81.9%; with TK-10 renal it was -24.4% (active); in the experiment with ACHN renal, 75.6%; with CAKI-1 renal, 91.7%. For the same compound, the growth in the experiment with A498 renal is 6.08% (active).

For the compound `NC(N)=NN=c1c(=O)c2ccccc2c1=O`, the growth with EKVX NSCLC was 118%; with SN12C renal, 16.3%; in the experiment with UO-31 renal it was 64.8%; in the experiment with TK-10 renal it was 110%; with ACHN renal, 78%; with CAKI-1 renal, 104%. Moreover, the growth with A498 renal was 78.1%; in the experiment on CCRF-CEM leukemia it was -27.9% (active); in the experiment on MOLT-4 leukemia, -33.1% (active).

As to `Cc1nn(-c2ccccc2)c(Cl)c1C(CC(=O)c1ccc(Cl)cc1)CC(=O)c1ccc(Cl)cc1`, the growth with EKVX NSCLC is 94.8%; with SN12C renal it was 85.2%; in the experiment on UO-31 renal, 76.7%; with TK-10 renal, 104%; in the experiment on ACHN renal, 88.4%; with CAKI-1 renal, 76.4%. Moreover, the growth in the experiment with A498 renal was 66.9%.

Regarding `c1ccc(-c2nn[nH]n2)c(-c2ccc(CN3CCN(c4nsc5ccccc45)CC3)cc2)c1`, the growth is 106% in the experiment with EKVX NSCLC; 92.6% with SN12C renal; 103% in the experiment with UO-31 renal; 103% in the experiment with TK-10 renal; 98.7% with ACHN renal; 84% in the experiment with CAKI-1 renal. For the same compound, the growth in the experiment on A498 renal was 85.1%.

On to `Cc1cc(C)c(OC(=O)CSc2nc3ccccc3c(=O)n2CCc2ccccc2)cc1C`, for which the growth is 64.4% with EKVX NSCLC; 91.8% in the experiment with SN12C renal; 63.6% in the experiment on UO-31 renal; 124% in the experiment on TK-10 renal; 92% in the experiment with ACHN renal; 72.6% in the experiment with CAKI-1 renal. The growth in the experiment on A498 renal is 94.5%.

With `NC(=O)c1ncn([C@@H]2O[C@H](CO)[C@@H](O)[C@H]2O)n1`, the growth in the experiment with EKVX NSCLC is 96.9%; in the experiment with SN12C renal, 89.3%; in the experiment with UO-31 renal it was 73.5%; in the experiment with TK-10 renal, 95.5%; in the experiment on ACHN renal it was 83.1%; with CAKI-1 renal, 85.4%. For the same compound, the values for the growth with A498 renal, in the experiment on CCRF-CEM leukemia and in the experiment on MOLT-4 leukemia were 110%, 76.9% and 72.3%, respectively.

Turning to `Cc1nn(-c2ccccc2)c2nc(Cl)c(/C=C/C(=O)c3ccccc3)c(-c3ccccc3)c12`, the growth with EKVX NSCLC is 107%; with SN12C renal, 102%; in the experiment with UO-31 renal, 82.4%; in the experiment on TK-10 renal, 121%; in the experiment on ACHN renal it was 104%; with CAKI-1 renal, 97.8%. Also, in the experiment on A498 renal, the growth was 112%.

In the case of `NS(=O)(=O)c1ccc(NC2=C(Cl)C(=O)c3ccccc3C2=O)cc1`, the growth was 107% in the experiment with EKVX NSCLC; 87% with SN12C renal; 53.2% with UO-31 renal; 164% in the experiment with TK-10 renal; 78.3% in the experiment on ACHN renal; 107% with CAKI-1 renal. Further, the growth was 163% in the experiment with A498 renal, 85.7% in the experiment on CCRF-CEM leukemia and 73.6% in the experiment with MOLT-4 leukemia.

For `O=C1Cc2cc(CCn3cncn3)c(Cl)cc2N1`, the growth in the experiment with EKVX NSCLC was 29.5%; in the experiment with SN12C renal, 55.8%; in the experiment with UO-31 renal, 66%; in the experiment on TK-10 renal, 122%; in the experiment on ACHN renal it was 74.6%; in the experiment on CAKI-1 renal, 60%. In addition, the growth in the experiment on A498 renal is 47.1%.

For the compound `Clc1ccc(-c2nc(-c3cccs3)no2)c(Cl)c1`, the growth in the experiment with EKVX NSCLC was 72.6%; in the experiment on SN12C renal it was 101%; in the experiment with UO-31 renal it was 70.9%; in the experiment with TK-10 renal, 71.4%; in the experiment with ACHN renal it was 99.8%; with CAKI-1 renal, 82%. Also, the growth with A498 renal is 111%; in the experiment on CCRF-CEM leukemia it was 86%.
